Laboratory results: the supplement of paper PMC11732987, “Enantioselective OTUD7B fragment discovery through chemoproteomics screening and high-throughput optimisation” (Communications Chemistry, 2025)

Experiments:
Assay in all cases: log2 ratio of Biotin-Ahx-Ub-VS probe labelling (fragment/DMSO); higher = less target engagement (more negative = stronger competition), active = hit call of the paper (q ≤ 0.05, log2 ratio ≤ -1)
Conditions in all cases: compound concentration: 200 uM; treatment time: 3 h
OTUD6B = target: T1, OTUD6B (UniProt Q8N6M0)
T1 sequence (whole entry): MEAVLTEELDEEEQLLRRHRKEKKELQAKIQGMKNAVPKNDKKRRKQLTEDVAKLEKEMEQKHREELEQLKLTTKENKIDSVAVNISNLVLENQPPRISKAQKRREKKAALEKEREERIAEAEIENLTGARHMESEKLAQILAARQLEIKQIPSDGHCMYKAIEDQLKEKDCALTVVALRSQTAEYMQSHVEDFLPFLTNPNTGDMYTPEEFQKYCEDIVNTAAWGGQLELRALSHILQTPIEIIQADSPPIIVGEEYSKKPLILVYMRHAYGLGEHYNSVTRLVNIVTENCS
Method in brief: (§1)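 Lysate from HEK293T cells, 495 µg per sample in Tris/CHAPS/IGEPAL buffer with protease inhibitors, was treated for 3 h in triplicate with fragment at 200 µM or vehicle. Biotin-Ahx-Ub-VS was next added at 0.5 µM final for 1 h. The labelled DUBs were enriched with NeutrAvidin, digested with LysC and trypsin, and run by diaPASEF LC-MS/MS, with values given as average log2 fragment/vehicle ratios by unpaired t-test on global-median-normalised Spectronaut quantities of proteins with ≥2 unique peptides.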

OTUD7B = target: T2, OTUD7B (UniProt Q6GQQ9)
T2 sequence (whole entry): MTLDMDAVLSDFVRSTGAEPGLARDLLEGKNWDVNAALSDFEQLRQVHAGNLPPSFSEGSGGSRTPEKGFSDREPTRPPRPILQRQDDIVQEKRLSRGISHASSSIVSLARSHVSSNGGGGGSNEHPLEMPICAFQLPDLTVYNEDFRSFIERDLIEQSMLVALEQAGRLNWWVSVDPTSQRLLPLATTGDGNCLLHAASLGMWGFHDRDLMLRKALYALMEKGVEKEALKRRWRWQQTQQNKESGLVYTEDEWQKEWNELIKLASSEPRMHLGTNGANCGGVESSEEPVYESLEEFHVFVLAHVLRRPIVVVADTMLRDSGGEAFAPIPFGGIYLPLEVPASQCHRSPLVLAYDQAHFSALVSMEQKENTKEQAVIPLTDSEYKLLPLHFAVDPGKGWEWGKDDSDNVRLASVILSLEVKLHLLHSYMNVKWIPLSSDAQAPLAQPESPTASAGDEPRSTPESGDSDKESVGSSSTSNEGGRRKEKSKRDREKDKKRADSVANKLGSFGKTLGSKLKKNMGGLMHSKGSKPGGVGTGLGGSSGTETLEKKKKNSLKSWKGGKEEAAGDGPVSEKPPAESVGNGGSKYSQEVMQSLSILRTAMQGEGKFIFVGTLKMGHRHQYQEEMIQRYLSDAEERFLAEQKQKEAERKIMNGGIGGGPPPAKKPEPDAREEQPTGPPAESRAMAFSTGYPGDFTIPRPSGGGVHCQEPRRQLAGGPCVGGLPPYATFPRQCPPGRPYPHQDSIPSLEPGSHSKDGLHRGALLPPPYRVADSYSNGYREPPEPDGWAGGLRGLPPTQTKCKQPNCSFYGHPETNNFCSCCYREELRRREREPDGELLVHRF
Method in brief: as §1

PRPF8 = PRPF8 (UniProt Q6P2Q9)
Method in brief: as §1

PSMD7 = target: T3, PSMD7 (UniProt P51665)
T3 sequence (whole entry): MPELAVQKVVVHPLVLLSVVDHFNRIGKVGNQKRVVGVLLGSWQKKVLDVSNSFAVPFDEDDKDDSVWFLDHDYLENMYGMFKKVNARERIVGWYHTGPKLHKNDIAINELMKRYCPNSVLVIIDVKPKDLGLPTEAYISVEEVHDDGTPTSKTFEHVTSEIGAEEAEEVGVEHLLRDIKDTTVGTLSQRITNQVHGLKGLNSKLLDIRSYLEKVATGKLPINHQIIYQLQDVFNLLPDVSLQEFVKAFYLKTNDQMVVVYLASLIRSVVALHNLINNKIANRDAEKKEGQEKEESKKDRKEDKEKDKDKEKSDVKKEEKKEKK
Method in brief: as §1

UCHL1 = UCHL1 (UniProt P09936)
Sequence of UCHL1 (P09936 whole entry, looked up): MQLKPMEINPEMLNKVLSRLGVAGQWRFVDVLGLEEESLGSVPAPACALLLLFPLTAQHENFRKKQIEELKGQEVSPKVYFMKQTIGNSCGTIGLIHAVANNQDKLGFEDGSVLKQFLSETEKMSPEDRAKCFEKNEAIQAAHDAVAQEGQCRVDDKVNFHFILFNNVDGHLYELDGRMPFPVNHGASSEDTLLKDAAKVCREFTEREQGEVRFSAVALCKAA
Method in brief: as §1

UCHL3 = target: T4, UCHL3 (UniProt P15374)
T4 sequence (whole entry): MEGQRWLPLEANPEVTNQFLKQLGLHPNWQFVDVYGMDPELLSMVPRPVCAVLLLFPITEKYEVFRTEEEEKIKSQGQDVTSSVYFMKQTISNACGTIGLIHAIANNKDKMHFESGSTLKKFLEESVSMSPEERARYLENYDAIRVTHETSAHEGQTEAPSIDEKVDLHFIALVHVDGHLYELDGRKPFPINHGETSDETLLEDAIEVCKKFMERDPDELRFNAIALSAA
Method in brief: as §1

UCHL5 = target: T5, UCHL5 (UniProt Q9Y5K5)
T5 sequence (whole entry): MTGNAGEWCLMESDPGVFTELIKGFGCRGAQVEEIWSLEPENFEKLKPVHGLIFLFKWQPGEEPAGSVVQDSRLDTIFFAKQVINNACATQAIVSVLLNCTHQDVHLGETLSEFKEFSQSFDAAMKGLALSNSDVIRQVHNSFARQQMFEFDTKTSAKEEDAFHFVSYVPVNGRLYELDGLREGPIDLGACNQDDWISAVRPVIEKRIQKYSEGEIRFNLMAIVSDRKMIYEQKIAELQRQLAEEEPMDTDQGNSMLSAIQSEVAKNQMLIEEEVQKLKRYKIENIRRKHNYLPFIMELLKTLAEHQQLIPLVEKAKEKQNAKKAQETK
Method in brief: as §1

USP10 = USP10 (UniProt Q14694)
Sequence of USP10 (Q14694 whole entry): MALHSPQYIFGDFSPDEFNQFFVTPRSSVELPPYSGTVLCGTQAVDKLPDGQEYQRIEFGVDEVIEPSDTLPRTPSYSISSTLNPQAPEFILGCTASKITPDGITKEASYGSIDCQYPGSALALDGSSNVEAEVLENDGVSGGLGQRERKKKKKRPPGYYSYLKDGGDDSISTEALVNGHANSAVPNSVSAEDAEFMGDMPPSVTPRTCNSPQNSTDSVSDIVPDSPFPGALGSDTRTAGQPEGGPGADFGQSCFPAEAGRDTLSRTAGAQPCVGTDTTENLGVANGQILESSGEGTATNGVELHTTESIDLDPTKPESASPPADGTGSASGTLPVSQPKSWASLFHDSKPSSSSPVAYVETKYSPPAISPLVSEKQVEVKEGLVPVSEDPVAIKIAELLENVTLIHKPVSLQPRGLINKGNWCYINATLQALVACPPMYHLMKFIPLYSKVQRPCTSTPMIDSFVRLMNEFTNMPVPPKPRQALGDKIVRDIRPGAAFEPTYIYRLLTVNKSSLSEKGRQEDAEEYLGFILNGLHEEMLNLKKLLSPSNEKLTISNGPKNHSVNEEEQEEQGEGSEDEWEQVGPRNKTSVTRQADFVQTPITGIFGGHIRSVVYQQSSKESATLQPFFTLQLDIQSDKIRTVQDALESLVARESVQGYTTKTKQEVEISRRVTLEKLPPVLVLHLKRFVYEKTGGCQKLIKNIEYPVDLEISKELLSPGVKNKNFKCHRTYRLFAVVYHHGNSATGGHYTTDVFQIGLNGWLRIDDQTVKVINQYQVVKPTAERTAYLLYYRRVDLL
Method in brief: as §1

USP15 = target: T6, USP15 (UniProt Q9Y4E8)
T6 sequence (whole entry): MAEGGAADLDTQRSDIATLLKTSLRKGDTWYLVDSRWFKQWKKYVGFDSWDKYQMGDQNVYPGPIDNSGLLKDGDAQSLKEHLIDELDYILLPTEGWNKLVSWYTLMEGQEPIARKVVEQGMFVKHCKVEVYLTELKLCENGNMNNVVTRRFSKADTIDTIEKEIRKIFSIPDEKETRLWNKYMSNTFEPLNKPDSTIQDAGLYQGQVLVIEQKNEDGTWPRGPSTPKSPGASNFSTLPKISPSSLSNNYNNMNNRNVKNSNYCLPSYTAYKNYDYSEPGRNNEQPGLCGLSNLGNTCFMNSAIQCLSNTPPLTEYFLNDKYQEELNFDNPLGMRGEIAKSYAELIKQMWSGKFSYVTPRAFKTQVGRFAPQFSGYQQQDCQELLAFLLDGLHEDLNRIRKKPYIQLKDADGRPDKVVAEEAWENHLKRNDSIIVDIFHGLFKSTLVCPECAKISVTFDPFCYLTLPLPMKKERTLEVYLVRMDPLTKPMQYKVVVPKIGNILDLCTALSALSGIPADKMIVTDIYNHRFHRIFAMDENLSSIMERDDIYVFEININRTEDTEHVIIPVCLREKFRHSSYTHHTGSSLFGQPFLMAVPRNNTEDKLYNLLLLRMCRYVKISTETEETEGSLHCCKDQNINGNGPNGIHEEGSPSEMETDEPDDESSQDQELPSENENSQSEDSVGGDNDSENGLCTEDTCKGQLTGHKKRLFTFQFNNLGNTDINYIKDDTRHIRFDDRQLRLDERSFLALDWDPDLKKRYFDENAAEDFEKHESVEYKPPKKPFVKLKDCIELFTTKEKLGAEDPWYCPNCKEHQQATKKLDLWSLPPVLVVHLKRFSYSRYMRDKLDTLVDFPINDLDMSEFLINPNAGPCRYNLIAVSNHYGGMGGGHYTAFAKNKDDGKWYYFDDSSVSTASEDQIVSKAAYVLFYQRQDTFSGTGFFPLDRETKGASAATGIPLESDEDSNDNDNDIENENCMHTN
Method in brief: as §1

USP16 = USP16 (UniProt Q9Y5T5)
Sequence of USP16 (Q9Y5T5 whole entry, looked up): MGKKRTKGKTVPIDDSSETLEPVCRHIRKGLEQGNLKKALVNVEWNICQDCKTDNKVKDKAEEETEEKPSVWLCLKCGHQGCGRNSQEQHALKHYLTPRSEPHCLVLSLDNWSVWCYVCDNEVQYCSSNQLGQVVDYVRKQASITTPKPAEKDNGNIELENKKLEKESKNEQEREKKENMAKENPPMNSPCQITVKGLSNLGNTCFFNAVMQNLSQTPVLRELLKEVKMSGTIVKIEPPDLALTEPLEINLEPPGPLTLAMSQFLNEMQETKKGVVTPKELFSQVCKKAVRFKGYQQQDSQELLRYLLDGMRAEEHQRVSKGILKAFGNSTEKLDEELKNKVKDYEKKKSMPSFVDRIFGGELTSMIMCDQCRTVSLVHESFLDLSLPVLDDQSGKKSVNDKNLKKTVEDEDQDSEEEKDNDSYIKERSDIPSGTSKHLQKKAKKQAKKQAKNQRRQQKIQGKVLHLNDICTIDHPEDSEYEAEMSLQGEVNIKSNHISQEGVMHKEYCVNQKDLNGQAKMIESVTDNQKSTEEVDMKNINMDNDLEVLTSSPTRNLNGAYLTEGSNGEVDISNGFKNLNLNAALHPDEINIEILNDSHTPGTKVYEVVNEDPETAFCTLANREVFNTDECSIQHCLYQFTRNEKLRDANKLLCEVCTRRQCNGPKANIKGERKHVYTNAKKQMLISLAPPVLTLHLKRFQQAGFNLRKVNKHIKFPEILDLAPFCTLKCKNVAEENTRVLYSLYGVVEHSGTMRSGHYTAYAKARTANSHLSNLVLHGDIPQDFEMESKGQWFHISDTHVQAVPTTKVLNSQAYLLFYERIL
Method in brief: as §1

Measured: log2 ratio of Biotin-Ahx-Ub-VS probe labelling

O=C(CCl)NC1(c2ccc3c(c2)OCCO3)CCCC1
inactive: OTUD6B -0.0936 | OTUD7B -0.638 | PRPF8 -0.154 | PSMD7 -0.208 | UCHL3 -0.106 | UCHL5 -0.537 | USP10 -0.203 | USP15 -0.213 | USP16 -0.316
active: UCHL1 -1.32
